Assay outcomes as filed in PubChem BioAssay.
Vaccinia pol inh = vaccinia E9 polymerase processive synthesis inhibition; 46,000 compounds, 0.94% hits; in vitro processive DNA synthesis, absorbance read-out; hits give low values; normalized absorbance, % (test concentration not listed); in the data active = normalized absorbance mostly below about 85%, no sharp cut-off; inactive = mostly above about 86%
Active calls of the source: *; ! = a repeat was not active. Many of the other results were omitted from the sample, so hits are more common in it than they were.

SMILES	Vaccinia pol inh
CCOc1ccc(N2CCc3c2nc2ccc(Br)cc2c3N)cc1	99
Cc1cc(NCCN2CCCCC2)c2ccc3ccccc3c2n1	22*
CCC1CCCCN1CCCNC(=O)c1cc2c(s1)CSC2 (stereo not given)	102
CCOC(=O)CCc1c(CC(=O)OCC)c[nH]c1/C=N/O	31*
Nc1c2c(nc3ccccc13)N(C1CCCCC1)CC2	87*
S=C1COC(c2ccc(Br)cc2)N1c1ccccc1 (stereo not given)	100
COc1ccc2c(c1)cc1n2CCN2CCN=C12	76
Cn1c(C(=O)NC2CC2)cc2c(=O)n(C)c3ccccc3c21	77
Cc1cccc(OCCC(=O)O)c1	118
CCOC(=O)C1=C(C)Nc2ccccc2[S@]1=O	108
C=C1C2(C(=O)O)CCC(C2)C1(C)C (stereo not given)	101
CC[n+]1ccc(C)c2ccccc21	99
C[n+]1cc(-c2ccc3ccccc3n2)cc2ccccc21	85*
COc1cc(-c2nc3ccccn3c2/N=C/c2cccc(Cl)c2Cl)ccc1O	100
O=C1C=CC(=O)c2c(O)cccc21	74*
O=C1CC(c2ccccc2)SC(c2ccccc2)C1 (stereo not given)	100
Cc1ccc(CCNC(=O)c2cccc3c2SCCC3=O)cc1	109
CCCc1nc2ccccc2n1CC(=O)N(CCC#N)c1ccccc1	103
Nc1nccc(-c2ccco2)n1	98
Cc1cc(NCc2cccnc2)n2c(nc3ccccc32)c1C#N	101
CCN1CCCC1CNC(=O)c1nnc(Cc2cccc(F)c2)o1 (stereo not given)	108
CN(C)N1C(=O)c2cccc3cccc(c23)C1=O	88
N#Cc1ccsc1NC(=O)c1ccc2ncsc2c1	108
CC(=O)NN1C(=O)c2cccc3c(N(C)C)ccc(c23)C1=O	96
CCn1c2ccccc2c2cc(NC(=O)c3ccc(OC)c(OC)c3)ccc21	96
SMILES	Vaccinia pol inh
CCOC(=O)c1cc(-c2ccnn2C(=O)c2ccccc2)on1	96
Cc1cc2nc3s/c(=C4\C(=O)N(CC(=O)O)c5ccccc54)c(=O)n3c2cc1C	84
Cn1nc(-c2ccccc2)c(/C=N/O)c1Cl	100
Cc1cc(CN2CCc3ccccc3C2)cs1	108
CC(C(=O)O)N1C(=O)C2C3C=CC(C3)C2C1=O (stereo not given)	99
O=C1CCC(c2ccccc2)CC1	66*
Clc1cccc(OCCN2CCN(c3ccccc3)CC2)c1	100
O=C(O)c1cccc(N2C(=O)/C(=C/c3ccccc3)SC2=S)c1	90*
O=C(C[n+]1ccccc1)Nc1c2c(nc3c1CCC3)CCCC2	100
CN1CCN(c2cc(-c3ccncc3)nc3ccccc23)CC1	83
COCC(=O)Nc1ccc(CC#N)cc1	100
CC1(C)CC(=O)C(C(=S)Nc2ccccc2)C(=O)C1	100
N#Cc1c(NC(=O)/C=C/c2cccs2)sc2c1CCCC2	101
O=C1CN(S(=O)(=O)c2ccc3[nH]c(=O)ccc3c2)CC(=O)N1CCc1ccccc1	105
Cn1c(C(=O)NCCc2ccc(Cl)cc2)cc2c(=O)n(C)c3ccccc3c21	100
Cc1ccc(-c2ccc(N)cc2)cc1	93
C[n+]1ccc(/C=C/c2ccc3c(c2)OCO3)c2ccccc21	60*
CC(Oc1ccccc1-c1ccccc1)c1n[nH]c(=S)n1-c1ccccc1 (stereo not given)	86
O=C(O)c1ccc2c(c1)NC(=O)C(CSCc1ccccc1Cl)N2 (stereo not given)	39*
CSc1cccc(NS(=O)(=O)c2ccc3c(c2)OC(C)CN3C(C)=O)c1 (stereo not given)	95
Cc1nnc(Sc2cc(C(=O)NCc3ccccn3)c3ccccc3n2)s1	98
O=C(NCc1csc(-c2cccs2)n1)c1cc(F)cc2c1OCOC2	98
Cc1ccc2c(c1)C1C=CCC1C(c1ccc(N=Cc3ccccc3)cc1)N2 (stereo not given)	97
CCc1nnc(NC(=O)c2noc3c2COc2ccc(C)cc2-3)s1	98
Cc1cc(C)nc(/N=C(\N)Nc2ccccc2)n1	41*
SMILES	Vaccinia pol inh
CN=C1c2c(C)c3cc(OC)ccc3n2CCN1C	50*
CCN(CC)c1ccc(N2C(=O)/C(=C/c3ccccc3)SC2=S)cc1	101
NC(=O)c1c(NC(=O)CSc2nc(-c3cccs3)cc(C(F)(F)F)n2)sc2c1CCC2	102
CC(=O)Nc1ccc(N=Cc2ccc(OC(=O)c3cccnc3)cc2)cc1	100
CCc1ccc(NC(=O)C(CC)Sc2nc3ccsc3c(=O)n2C2CC2)cc1 (stereo not given)	96
O=C1c2ccccc2NC(c2cccc(O)c2)N1O (stereo not given)	96
O=C(/C=C/NCc1ccccc1)c1ccc(Br)cc1	101
O=C(c1ccco1)c1cn(-c2ccccc2)nc1C(=O)c1nc2ccccc2s1	101
COc1ccc2c(c1)c(-c1csc(N)n1)c(C)n2C	103
CCC(=O)Nc1c(Cl)nc(C)c(Cl)c1C	97
Cn1c(-c2ccc3ccccc3n2)[n+](C)c2ccccc21	100
CCn1c2ccccc2c2cc(N)ccc21	92
N#CC1=C(N=Cc2c(O)ccc3ccccc23)CCC1	99
O=C(O)c1ccc(CSCc2ccccc2)o1	92
NC(=O)C1CCN(C(=O)CCc2nnc3n(Cc4ccccc4)c(=O)c4ccccc4n23)CC1	103
O=S(=O)(/C=C/c1ccccc1)Nc1ccc(F)cc1	76*
NN1C(=O)/C(=C\c2ccccc2)SC1=S	100
CCOc1ccc2nc(NC(=O)C(C)C)sc2c1	115
O=C(O)Cn1c2ccc(Cl)cc2c2nc3ccccc3nc21	53*
O=C(Nc1cc(Cl)cc(Cl)c1)N1CCN(Cc2ccccc2)CC1	97
CCN1C(=O)C(=Cc2ccc(N3CCOCC3)cc2OC)C(=O)N(CC)C1=S	102
N#Cc1nc(-c2ccccc2)oc1NN	97
CC(C)(CO)NCC(O)Cn1c2ccccc2c2ccccc21 (stereo not given)	65*
COc1ccc(-c2nc(CNS(=O)(=O)c3ccccc3F)cs2)cc1	101
CN(C)CCOC(=O)c1ccc2[nH]c3c(c2c1)CSCC3	58*
SMILES	Vaccinia pol inh
COc1ccc(N2CCN(CCCn3c(NN)nc4ccsc4c3=O)CC2)cc1	98
Cc1ccc2c(c1)-c1onc(C(=O)NC3CCCc4ccccc43)c1CO2 (stereo not given)	100
COc1ccc(/C(O)=C2/C(=O)C(=O)N(CCCO)C2c2cccc(Br)c2)cc1F (stereo not given)	109
Cc1ccc(S(=O)(=O)NC(=O)N2CCCN(c3ccc(C(F)(F)F)cn3)CC2)cc1	92
OCCN(CCO)CC(O)Cn1c2ccccc2c2ccccc21 (stereo not given)	77*
CC1CCC(C)C(NC(=O)c2ccc(I)cc2)C1 (stereo not given)	98
CC(=O)Oc1c(Sc2ccccc2)c(C)nn1C(C)(C)C	83*
Cc1ccc(N2CCN(C(=O)Cn3nc(Cc4cccnc4)c4ccccc4c3=O)CC2C)cc1 (stereo not given)	102
CCCN1CCCc2cc(CN(CCOC)C(=S)Nc3ccccc3OC)ccc21	92
COC(=O)c1ccc(NC(=S)N(C(C)C)C(C)C)cc1	95
O=C(O)c1ccc(CO)cc1	104
Cc1nn(-c2ccccc2)c2sc(C(=O)O)cc12	98
O=C(NCCO)c1ccc(CSc2nc3ccccc3c(=O)[nH]2)cc1	99
